From PubChem
NCF1 inh: p47phox (human) inhibition; P14598; p47phox/p22phox peptide binding, fluorescence polarization, 2 h; inhibition, % at 24.7 µM; 0.53% of 220,000 active; AID 1274;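 active = inhibition above about 30%, limit read from the data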;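 note: 0% = p47phox with labelled peptide and 100% = labelled peptide alone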
Target sequence (P14598 whole entry, looked up): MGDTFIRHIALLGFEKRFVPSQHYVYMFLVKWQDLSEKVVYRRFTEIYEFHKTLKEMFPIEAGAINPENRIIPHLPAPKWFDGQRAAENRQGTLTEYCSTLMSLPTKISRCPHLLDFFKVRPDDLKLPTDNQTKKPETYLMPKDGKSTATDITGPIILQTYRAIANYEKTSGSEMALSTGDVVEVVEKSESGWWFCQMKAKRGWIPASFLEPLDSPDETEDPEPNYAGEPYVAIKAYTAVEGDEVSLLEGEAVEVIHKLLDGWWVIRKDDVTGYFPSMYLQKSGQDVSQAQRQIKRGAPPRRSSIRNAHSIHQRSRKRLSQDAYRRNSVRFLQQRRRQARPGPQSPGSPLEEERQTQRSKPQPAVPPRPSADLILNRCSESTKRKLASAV
Mcl1 Noxa PPI: disrupts binding of human Mcl-1 to Noxa peptide | 1.5% of 220,000 active | TR-FRET Mcl-1/Noxa peptide binding, 2 h | inhibition, % at 21.7 µM | Q07820;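 active = compounds that cut the protein-peptide binding signal by more than 50% relative to plate controls in a single-dose test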;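 note: His-tagged Mcl-1 with rhodamine Noxa BH3 peptide and terbium anti-His antibody; 0% = Mcl-1 plus Noxa peptide wells and 100% = peptide-only wells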
Target sequence (Q07820 whole entry, looked up): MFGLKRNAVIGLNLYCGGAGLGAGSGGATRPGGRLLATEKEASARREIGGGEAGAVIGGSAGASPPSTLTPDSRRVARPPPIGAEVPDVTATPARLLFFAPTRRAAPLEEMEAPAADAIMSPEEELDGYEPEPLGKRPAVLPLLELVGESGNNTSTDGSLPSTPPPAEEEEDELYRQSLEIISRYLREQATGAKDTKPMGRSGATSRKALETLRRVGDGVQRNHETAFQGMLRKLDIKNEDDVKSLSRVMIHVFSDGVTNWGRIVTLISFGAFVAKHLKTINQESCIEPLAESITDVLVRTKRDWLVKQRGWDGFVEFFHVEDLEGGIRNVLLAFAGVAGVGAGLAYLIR
14-3-3 Bad inh: disrupts binding of bovine 14-3-3 zeta to phospho-Bad peptide; inhibition, % at 21.7 µM; 0.71% of 220,000 active; TR-FRET 14-3-3zeta/Dy647-pBad peptide displacement, 1 h; AID 781; P63103;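 active = inhibition above about 70%, limit read from the data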;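 note: 0% = full 14-3-3 plus peptide FRET controls and 100% = background without 14-3-3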
Mcl1 Bid PPI: Mcl-1/Bid interaction inhibition; TR-FRET Mcl-1/Bid-Dy647 peptide binding, 1536-well; Q07820; inhibition, % at 21.7 µM; 0.97% of 220,000 active;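 active = compounds that cut the binding signal by more than half at the single screening dose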;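 note: His-tagged Mcl-1 with europium anti-His antibody binding Bid BH3 peptide; 0% = Mcl-1 plus peptide wells and 100% = peptide-only wells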
Mcl-1 Bim block: human Bim-Mcl-1 interaction inhibition. AID 1009. Bead-based flow cytometry, Bim peptide-Mcl-1 binding. Q07820. 0.1% of 190,000 active. inhibition, % at 10 µM; in the data active = inhibition above about 40%;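 note: 0% = no compound tracer wells and 100% = peptide blocker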
Calpain2 inh: inhibitors of pig calpain II. purified calpain II, fluorogenic peptide substrate, 30 min. inhibition, % at 16 µM. 0.37% of 220,000 active;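 active = inhibition above about 50%, limit read from the data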
Active calls of the source: *; nt = no result shown; [ ] = another dose, or the depositor's remark. Rows were chosen to be rich in hits. Some 3.4% of all compounds tested hit in one or more screens of this group.

SMILES | NCF1 inh | Mcl1 Noxa PPI | 14-3-3 Bad inh | Mcl1 Bid PPI | Mcl-1 Bim block | Calpain2 inh
O=[N+]([O-])c1cccc(/C=C/c2nc(C=Nc3ccc4ccccc4c3)c(O)o2)c1 | 19.0 | 81.4* | 61.1 | 65.5* | 2.0 | 23.3
CCOC(=O)Cn1c(CN(Cc2ccccc2)Cc2ccccc2)nc2c1c(=O)n(C)c(=O)n2C | 0.5 | 14.3 | 2.6 | 1.4 | 0.0 | 0.2
O=C(Cn1cnc2scc(-c3ccc(Br)cc3)c2c1=O)N1CCOCC1 | -8.5 | 5.3 | -3.5 | 0.1 | -1.0 | -11.9
O=C(N/N=C/c1cccc([N+](=O)[O-])c1)c1cc(-c2ccc3c4c(cccc24)CC3)n[nH]1 | 4.5 | 24.4 | 43.4 | 59.7* | -5.0 | -63.9
O=C1CC(c2ccco2)CC(O)=C1C=NCCN1CCN(C(=S)Nc2ccccc2)CC1 (stereo unspecified) | -2.2 | 51.4* | -7.3 | -49.6 | nt | -9.1
COc1ccc(OC)c(C(c2nnnn2C2CCCC2)N2CCN(c3ccccc3F)CC2)c1 (stereo unspecified) | -9.1 | 33.2 | 69.6 | 21.0 | 0.0 | 51.1*
CC1CN(Cc2nnc(-c3ccccc3)o2)CC(C)O1 (stereo unspecified) | nt | 2.4 | 13.2 | 15.9 | -1.0 | -24.9
COc1ccc(OCc2nc(N)nc(Nc3ccccc3OC)n2)cc1 | 98.8* | -6.3 | 6.3 | -22.9 | 0.0 | -8.1
Cc1ccc(Nc2c(-c3ccc(C)o3)nc3cnccn23)cc1 | -11.5 | 51.1* | -1.1 | -7.8 | -2.0 | -23.1
Cc1ccc(/C=C/C(=O)N2CCc3ccccc32)o1 | -38.4 | 61.2* | 0.5 | -89.0 | -5.0 | -31.4
COc1ccc(N=Cc2c(O)c3ccccc3n2C(C)=O)cc1 | 31.2* | 16.8 | -3.6 | -136.9 | nt | 38.9
COC(=O)c1ccc(NS(=O)(=O)c2cccc3cccnc23)cc1 | 49.1* | 8.8 | -4.9 | -4.9 | 3.0 | -23.0
O=C(Nc1sc2c(c1C(=O)O)CCC2)c1ccccc1 | -13.2 | 32.5 | 83.2* | 72.1* | -1.0 | 5.5
Cc1ccccc1C(=O)OC(C)CN1CCN(C)CC1 (stereo unspecified) | -6.2 | -1.5 | -3.0 | -21.4 | -2.0 | 0.6
CCc1nnc(NC(=O)c2ccc(-c3ccc([N+](=O)[O-])cc3Cl)o2)s1 | 10.9 | 59.3* | 49.9 | 66.2* | 0.0 | -30.3
O=C(CNc1ccc2ccccc2c1)N/N=C/c1ccc([N+](=O)[O-])o1 | 5.1 | 70.5* | 36.9 | 64.6* | 0.0 | 17.7
C[N+](C)(C)C(Cc1c[nH]c2ccccc12)C(=O)[O-] (stereo unspecified) | -13.2 | 13.2 | -3.5 | -79.7 | nt | -21.4
Cc1cccc(Nc2nnc(SCC(=O)NC3CCCc4ccccc43)s2)c1C (stereo unspecified) | -9.4 | 16.0 | 1.8 | 1.4 | -4.0 | -3.0
O=C(Cc1cccs1)Nc1nnc(CCc2ccccc2)s1 | -11.5 | 9.7 | 4.9 | -0.3 | 2.0 | 1.0
CCN(CC(=O)Nc1ccc2c(c1)OCCO2)S(=O)(=O)c1ccc(C)cc1 | -12.2 | -9.9 | 8.4 | -8.8 | -2.0 | -9.5
Cc1cccc(-n2[nH]c3c4c(ccc3c2=O)C(=O)c2ccccc2C4=O)c1 | 49.7* | 55.1* | -1.0 | -9.1 | -5.0 | 16.5
CCN1CCCC(Sc2nc3c([nH]2)c(=S)n(C)c(=O)n3C)C1 (stereo unspecified) | -4.0 | 0.0 | -6.3 | -159.2 | nt | -12.7
O=C(ONc1ccc(N=NC(=O)c2ccccc2O)cc1)c1ccccc1 | 31.2* | 84.0* | 10.9 | 88.4* | 0.0 | 2.0
COc1ccc(N2CCN(C(c3cccc(OC)c3OC)c3nnnn3C3CCCC3)CC2)cc1 (stereo unspecified) | -3.5 | 25.7 | 77.1* | -27.2 | 0.0 | -3.9
Cc1[nH]ccc(=O)c1OCc1ccc(Cl)cc1 | 5.9 | -17.9 | nt | -13.8 | 1.0 | 19.6
SMILES | NCF1 inh | Mcl1 Noxa PPI | 14-3-3 Bad inh | Mcl1 Bid PPI | Mcl-1 Bim block | Calpain2 inh
Cc1nc2ccccc2nc1N/N=C/c1ccc(O)cc1 | -13.2 | 2.2 | -2.3 | -23.4 | nt | 22.8
O=C(CCN1CCc2ccccc2C1)Nc1cccc(F)c1 | -10.2 | 16.3 | 5.3 | 77.4* | -5.0 | -24.6
COc1ccc(N(CC(=O)NCCC2=CCCCC2)S(=O)(=O)c2c(C)[nH]c(=O)[nH]c2=O)cc1 | -11.9 | 18.9 | 1.1 | 6.5 | nt | 10.9
O=C(OCc1cc(=O)n2c(n1)sc1ccccc12)c1ccc(O)cc1O | -149.3 | 41.2 | 15.8 | -15.2 | 0.0 | -42.1
c1ccc(CNc2nc(NCc3ccccc3)c3ccccc3n2)cc1 | 88.1* | 59.6* | 41.8 | 24.4 | nt | -24.0
C=CCNCCOCCOc1ccc(Cl)cc1C(C)(C)C | -1.9 | 22.5 | 51.8 | 57.8* | -2.0 | -8.5
NC(=O)C1CCN(CC(=O)Nc2ccccc2N2CCOCC2)CC1 | -6.9 | -3.9 | -0.2 | -2.5 | nt | 9.5
COc1cccc(NC(C)C(=O)Nc2cc([N+](=O)[O-])ccc2Cl)c1 (stereo unspecified) | -2.8 | 14.5 | -8.3 | -24.8 | -3.0 | 18.3
COc1ccc(CN2CCN(C(=O)c3cc(OC)c(OC)c(OC)c3)CC2)cc1OC | -3.7 | 12.8 | 20.7 | 32.5 | 0.0 | -18.9
Cc1ccc(Cn2nc(C)c(NC(=O)CSc3nc4c(c(C(F)(F)F)n3)CCc3ccccc3-4)c2C)cc1 | 49.7* | 34.2 | 66.1 | 74.2* | -3.0 | -7.2
Cn1c(=O)nc2n(Cc3ccccc3)c3cccc(Cl)c3cc-2c1=O | -1.3 | 36.4 | 6.7 | 62.0* | -5.0 | -429.2
CCCC(=O)NCc1ccc2c(c1)cc(C)n2C | 7.5 | -5.4 | -19.6 | -53.3 | 0.0 | 30.1
Cc1ccc(N=Nc2c(N)[nH]n3c(=O)cc(-c4ccccc4)nc23)cc1 | -4.5 | 81.1* | 10.7 | 76.5* | 0.0 | -120.6
CC(C)CN(C(=O)COC(=O)c1cc2c(s1)CCC2)C1CCS(=O)(=O)C1 (stereo unspecified) | -3.1 | 55.4* | -18.9 | -29.3 | 1.0 | -80.9
O=C(/C=C/c1ccc(Br)cc1)N1CCN(c2cccc(C(F)(F)F)c2)CC1 | -3.7 | -3.8 | -0.6 | 61.4* | -2.0 | 35.1
CCOC(=O)N1CCC(N2CCN(S(=O)(=O)CC)CC2)CC1 | -4.3 | 11.6 | 71.8* | 7.8 | -4.0 | 17.9
COCCn1nnnc1CN(Cc1ccco1)Cc1cc2cc3c(cc2[nH]c1=O)OCO3 | 5.3 | -10.7 | 5.0 | -1.2 | 43.0* | -136.7
COC/C=C/C1=CC2=CC(=O)C(C)(OC(=O)c3ccco3)C(=O)C2=CO1 (stereo unspecified) | -44.5 | 92.7* | 8.2 | -18.3 | nt | -52.8
O=C(O)/C(=C\c1ccccc1OC(F)F)Sc1nnc(-c2ccc(F)cc2)o1 | -2.6 | -12.0 | -5.6 | -13.6 | 0.0 | 0.9
CO/N=C/c1cccn1-c1nccc(OC)c1C#N | 3.9 | 4.9 | -7.4 | -25.6 | 0.0 | -10.2
CC(C)[C@H](NC(=O)c1ccco1)C(=O)OCc1cc(=O)n2c(n1)sc1ccccc12 | nt | 59.6* | 29.7 | -30.0 | -1.0 | -1.3
O=C(Nc1ccc(Cl)cc1Cl)c1ccc(-c2ccccc2)cc1 | -6.1 | 69.9* | -5.8 | 4.2 | -3.0 | 2.0
Cn1c(Cn2nnc3ccccc32)nnc1SCC(=O)Nc1nccs1 | -55.3 | 8.3 | 3.3 | -11.2 | -8.0 | -6.0
CSc1nnc(-c2cc[n+](C)cc2)n1CCO | -2.3 | 12.7 | 29.3 | -58.4 | 0.0 | 12.0
O=[N+]([O-])c1ccc(-c2cc(-c3ccc(Cl)cc3)n[nH]2)cc1 | -63.0 | 81.3* | 64.8 | 43.7 | 3.0 | -94.2
Cc1ccc(NC(=S)N(CCCN2CCCC2)Cc2cccn2Cc2ccc(Cl)cc2)cc1C | 4.8 | 16.3 | -8.7 | -26.3 | -4.0 | -27.2
C#CCOCCOCCOCCNc1nc(N2CCN(C(=O)[C@H](CCC(=O)O)n3cc(C(N)CO)nn3)CC2)nc(N2CCN(C(=O)[C@H](Cc3ccc(O)cc3)n3cc(C(N)CC(C)C)nn3)CC2)n1 (stereo partly specified) | -0.7 | 27.8 | 33.7 | 17.4 | -4.0 | -1.1
